Structures are written as SMILES. Results filed as inconclusive are left out. Unmarked numbers belong to inactive results. The source made the active and inactive calls. Calls follow the shape of the dose curve; as a rule, active = well fitted curve in the direction sought with a large enough effect; inconclusive = small, poorly fitted or top-dose-only effect, or another doubt; inactive = no such curve, though single readings can be large; an effect the other way counts as inactive or inconclusive.

Assay [1] addresses Rap guanine nucleotide exchange factor 3 (Homo sapiens) (UniProt O95398). The assay is described as follows: Confirmatory qHTS for antagonist of cAMP-regulated guanine nucleotide exchange factor 3 (EPAC1) (AID 1645880). Also: nearly all actives have a fitted effect of over 55% in size. Also: potency is read from the fitted curve at half-maximal effect.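 As to activity, negative = inhibition: plate controls were DMSO only for no effect and full effect of the ATA control for full effect.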 To be noted: EPAC1 Rap1B-BODIPY-GDP exchange, fluorescence; activity, negative = inhibition: at 115 µM (top of the series). The method, boiled down:
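Released BODIPY-GDP fluoresces less than Rap1-bound BODIPY-GDP; the signal is followed at 480/540 nm at 5-min intervals over 30 min, after 5 min at room temperature. Reactions contain 100 nM EPAC1, 250 nM RAP1B-BODIPY-GDP and 50 uM GDP; results are normalized to ATA and DMSO.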
A general note: Quantitative high-throughput screening tests each substance at several concentrations.

The target is the same in assay [2]. In words: Confirmatory qHTS for agonist of cAMP-regulated guanine nucleotide exchange factor 3 (EPAC1) (AID 1645881).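 Also: EPAC1 catalysed release of BODIPY-GDP from Rap1B seen as fluorescence loss; 100% = effect of cAMP agonist control; nearly all actives have a fitted effect of over 75% in size.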
In assay [3] the target is Rap guanine nucleotide exchange factor 4 (Homo sapiens) (UniProt Q8WZA2). The assay is described as follows: Confirmatory qHTS for agonist of cAMP-regulated guanine nucleotide exchange factor 4 (EPAC2) (AID 1645884).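 Also: nucleotide exchange releases bodipy-GDP from Rap1 and this lowers its fluorescence; % is scaled to controls: 0 for no effect and ±100 for the full control effect; nearly all actives have a fitted effect of over 65% in size.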
Chain of Rap guanine nucleotide exchange factor 4 (Homo sapiens) (Q8WZA2 whole entry, looked up): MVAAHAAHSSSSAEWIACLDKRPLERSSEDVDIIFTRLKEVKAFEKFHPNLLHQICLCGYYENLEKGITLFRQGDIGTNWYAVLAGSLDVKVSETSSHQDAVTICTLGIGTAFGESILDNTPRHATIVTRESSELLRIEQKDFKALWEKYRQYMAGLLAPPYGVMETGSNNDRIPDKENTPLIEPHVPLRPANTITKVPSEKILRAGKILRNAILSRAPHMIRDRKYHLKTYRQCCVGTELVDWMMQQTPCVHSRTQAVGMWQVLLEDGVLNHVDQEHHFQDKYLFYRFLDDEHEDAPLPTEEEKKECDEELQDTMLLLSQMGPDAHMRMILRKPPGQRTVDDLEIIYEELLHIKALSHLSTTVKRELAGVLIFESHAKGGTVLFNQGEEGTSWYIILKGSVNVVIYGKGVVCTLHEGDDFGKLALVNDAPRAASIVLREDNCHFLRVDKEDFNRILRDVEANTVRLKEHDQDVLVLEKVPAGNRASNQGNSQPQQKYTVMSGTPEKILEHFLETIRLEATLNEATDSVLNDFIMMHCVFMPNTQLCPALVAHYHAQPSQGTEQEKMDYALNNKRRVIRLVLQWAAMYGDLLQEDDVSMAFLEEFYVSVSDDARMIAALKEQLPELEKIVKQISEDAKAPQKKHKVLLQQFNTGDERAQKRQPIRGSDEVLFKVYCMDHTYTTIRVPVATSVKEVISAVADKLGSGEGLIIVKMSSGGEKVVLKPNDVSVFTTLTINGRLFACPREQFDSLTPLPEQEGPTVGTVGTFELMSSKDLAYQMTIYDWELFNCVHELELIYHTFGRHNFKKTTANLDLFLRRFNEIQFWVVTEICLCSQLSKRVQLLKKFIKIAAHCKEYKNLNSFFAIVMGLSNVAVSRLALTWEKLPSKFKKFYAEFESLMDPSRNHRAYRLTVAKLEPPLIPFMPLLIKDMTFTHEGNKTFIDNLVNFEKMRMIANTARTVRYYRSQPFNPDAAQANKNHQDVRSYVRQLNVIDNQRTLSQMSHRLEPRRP
Assay [4] has the same target. The assay is described as follows: Confirmatory qHTS for antagonist of cAMP-regulated guanine nucleotide exchange factor 4 (EPAC2) (AID 1645885). Also: nearly all actives have a fitted effect of over 25% in size. Also: potency is read from the fitted curve at half-maximal effect. As to activity change, negative = inhibition: % is scaled to controls: 0 for no effect and ±100 for the full control effect.
Assay [5] has as its target Rap guanine nucleotide exchange factor 3 (Homo sapiens) (UniProt O95398). In words: Counterscreen qHTS for antagonist of cAMP-regulated guanine nucleotide exchange factor 3 (EPAC1) (AID 1645888). Also: % of control where 0% means no effect. In short, it runs like this: (§1)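 Rap1B-BODIPY-GDP 250 nM + GDP 50 uM; cpds 7-pt, final 9.74 nM–152 uM (activator mode) or from 7.32 nM upwards (inhibitor mode); RT; FI 480/540 nm at 5 and 30 min, then ± cAMP, reread.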

Assay [6] shares this target. In words: Counterscreen qHTS for agonist of cAMP-regulated guanine nucleotide exchange factor 3 (EPAC1) (AID 1645889). Also: nearly all actives have a fitted effect of over 40% in size. Also: potency is read from the fitted curve at half-maximal effect. As to activation: % of control where 0% means no effect. The method, boiled down:
as §1

Chain of Rap guanine nucleotide exchange factor 3 (Homo sapiens) (O95398 whole entry, looked up): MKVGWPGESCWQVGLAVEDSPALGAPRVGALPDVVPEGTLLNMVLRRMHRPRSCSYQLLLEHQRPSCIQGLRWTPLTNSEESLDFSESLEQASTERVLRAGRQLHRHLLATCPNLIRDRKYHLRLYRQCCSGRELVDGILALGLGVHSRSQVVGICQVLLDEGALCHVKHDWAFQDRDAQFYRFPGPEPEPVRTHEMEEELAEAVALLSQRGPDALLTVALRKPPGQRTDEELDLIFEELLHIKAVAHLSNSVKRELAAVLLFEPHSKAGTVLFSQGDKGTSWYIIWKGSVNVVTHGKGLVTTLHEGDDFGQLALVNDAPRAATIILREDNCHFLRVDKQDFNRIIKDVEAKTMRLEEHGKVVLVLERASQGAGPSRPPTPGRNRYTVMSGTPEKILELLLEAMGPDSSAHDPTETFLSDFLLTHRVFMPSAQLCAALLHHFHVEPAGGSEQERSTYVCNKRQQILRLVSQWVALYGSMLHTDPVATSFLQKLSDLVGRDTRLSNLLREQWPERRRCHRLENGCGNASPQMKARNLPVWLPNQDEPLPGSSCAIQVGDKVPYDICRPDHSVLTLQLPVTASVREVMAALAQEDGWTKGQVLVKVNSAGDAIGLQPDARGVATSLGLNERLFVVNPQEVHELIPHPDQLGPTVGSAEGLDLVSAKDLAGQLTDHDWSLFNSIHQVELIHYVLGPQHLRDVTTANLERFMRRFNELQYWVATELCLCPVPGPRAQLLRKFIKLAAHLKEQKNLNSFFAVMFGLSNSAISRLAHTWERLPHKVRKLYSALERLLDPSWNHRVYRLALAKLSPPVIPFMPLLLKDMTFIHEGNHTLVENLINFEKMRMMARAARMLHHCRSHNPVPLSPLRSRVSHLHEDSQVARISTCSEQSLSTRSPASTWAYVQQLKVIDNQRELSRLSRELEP

For `COc1cc(/C=C2\SC(=S)N(CC(=O)O)C2=O)ccc1OS(=O)(=O)c1ccc(C)cc1`, in assay [1], the Potency is 23.9 µM (active). The Potency result in assay [2], in assay [3], in assay [4], in assay [5] and in assay [6] was “inactive” each time.

In the case of `COc1ccc(S(=O)(=O)N2CCCCC2)cc1C(C)C`, the Potency entry in assay [1], in assay [2], in assay [3], in assay [5] and in assay [6] was “inactive” each time. The Potency in assay [4] is 8.49 µM (active).

Turning to `O=C1NC(=S)S/C1=C\c1ccc(SCc2ccccc2)o1`, in assay [1], the Potency is 21.3 µM (active). Moreover, the Potency entry in assay [2], in assay [3], in assay [4], in assay [5] and in assay [6] was “inactive” in each case.

On to `COc1cc(CNc2ccc(O)cc2)cc(Br)c1OCc1ccccc1`, for which the Potency result in assay [1], in assay [2], in assay [3], in assay [4], in assay [5] and in assay [6] was “inactive” each time.

As for `CCN1C(=O)/C(=C/c2ccc(OCc3ccc(C(=O)O)cc3)c(Cl)c2)NC1=S`, the Potency in assay [1] was 42.6 µM (active). In addition, the Potency result in assay [2], in assay [3], in assay [4], in assay [5] and in assay [6] was “inactive” each time.

As for `COc1ccc(-n2ccn(Cc3ccc(C)cc3)c(=O)c2=O)cc1OC`, the Potency result in assay [1], in assay [2], in assay [3], in assay [4], in assay [5] and in assay [6] was “inactive” each time.

With `COC(=O)CCNC(=O)NC(CCC(C)C)c1c(-n2cccc2)sc2c1CCN(C)C2` (centres undefined), the Potency entry in assay [1], in assay [2], in assay [3], in assay [4], in assay [5] and in assay [6] was “inactive” in each case.

In the case of `O=C(c1ccccc1)c1coc2ccc(O)c(Cl)c12`, the Potency result in assay [1], in assay [2] and in assay [4] was “inactive” each time. For the same compound, the activation in assay [3] is 4.32% [at 17.1 µM, percent relative to cAMP agonist control]; in assay [6], 44.7% [at 30.8 µM]. In addition, the activity change, negative = inhibition in assay [5] is -20.3% [at 30.8 µM].

With `Cc1nc(-[n+]2nc(-c3ccncc3)nn2-c2ccccc2)sc1C`, the Potency in assay [1] is 22.4 µM (active). Also, the Potency result in assay [2] and in assay [4] was “inactive” throughout. For the same compound, the activation in assay [3] was 5.19% [at 17.1 µM, percent relative to cAMP agonist control]; in assay [6], 2.91% [at 30.8 µM]. In assay [5], the activity change, negative = inhibition is -23.3% [at 30.8 µM].

Regarding `CCOC(=O)c1cc(-c2nnc(SCC(=O)Nc3ccc(F)cc3)o2)c(C)nc1C`, the Potency result in assay [1], in assay [2], in assay [3], in assay [4], in assay [5] and in assay [6] was “inactive” throughout.

In the case of `CCN1CCN(c2ccc(S(=O)(=O)N3CCOCC3)cc2NC(=O)c2cc(Cl)nc3ccccc23)CC1`, the Potency entry in assay [1], in assay [2] and in assay [4] was “inactive” in each case. In addition, the activation in assay [3] is 4.04% [at 17.1 µM, percent relative to cAMP agonist control]; in assay [6] it was 5.03% [at 30.8 µM]. Besides, the activity change, negative = inhibition in assay [5] was 7.51% [at 30.8 µM].

Regarding `Cc1nn(C(=O)c2ccco2)c(C)c1Sc1ccccc1`, the Potency entry in assay [1], in assay [2], in assay [3], in assay [5] and in assay [6] was “inactive” throughout. Besides, in assay [4], the Potency was 10.7 µM (active).

For the compound `C[C@H]1CN([C@@H](C)CO)C(=O)CCCn2cc(nn2)CO[C@@H]1CN(C)S(=O)(=O)c1ccc(-n2cccn2)cc1`, the Potency entry in assay [1], in assay [2], in assay [3], in assay [4], in assay [5] and in assay [6] was “inactive” each time.

As for `COc1ccc(C2c3ccsc3CCN2C(C)=O)cc1` (centres undefined), the Potency entry in assay [1], in assay [2], in assay [3], in assay [4], in assay [5] and in assay [6] was “inactive” in each case.

On to `O=C1CCC/C(=N/NC(=O)c2sc3ccccc3c2Cl)C1`, for which the Potency entry in assay [1], in assay [2], in assay [3] and in assay [5] was “inactive” throughout. Besides, the Potency is 16.9 µM (active) in assay [4] and 22.4 µM (active) in assay [6].

Take `COc1cc(NC(=O)CCc2c(C)nc3c4c(C)cc(C)nc4nn3c2C)cc(OC)c1`: the Potency entry in assay [1], in assay [2], in assay [3], in assay [4], in assay [5] and in assay [6] was “inactive” each time.

With `CC(Oc1ccc(Br)cc1)C(=O)NCC(c1cccs1)N1CCOCC1` (centres undefined), the Potency result in assay [1], in assay [2], in assay [3], in assay [4], in assay [5] and in assay [6] was “inactive” each time.

On to `CCOc1ccc2nc(S(=O)(=O)NC(=O)C3(C)CCN3C(=O)CCc3cccs3)sc2c1` (centres undefined), for which the Potency result in assay [1], in assay [2] and in assay [4] was “inactive” in each case. Further, the activation in assay [3] was 5.68% [at 17.1 µM, percent relative to cAMP agonist control]; in assay [6], 4.36% [at 30.8 µM]. The activity change, negative = inhibition in assay [5] was -20.4% [at 30.8 µM].

Regarding `COc1ccc(Cl)cc1-n1c(=S)sc2c(=O)[nH]c(SCC(=O)NCCC(C)C)nc21`, in assay [1], the Potency is 15.1 µM (active). Further, the Potency entry in assay [2], in assay [3], in assay [4], in assay [5] and in assay [6] was “inactive” each time.

The values above are taken from PubChem BioAssay (NCATS).
